This note sets out measurements from PubChem BioAssay AID1347417 (National Center for Advancing Translational Sciences (NCATS), 2020).

Among all 120,000 compounds or so, about 5,300 (4.4%) were called active. Roughly 22% stayed inconclusive and do not appear here. Shown is part of a subset that was picked to be rich in actives. Values without a mark were called inactive. The call rests on the fitted dose curve; in most records, active means well fitted inhibition curve with a large enough effect; inconclusive means small, poorly fitted or top-dose-only effect; inactive means no such curve, though single readings can be large or run the other way.
Potency means the concentration at half of the fitted maximal effect.

The assay can be described thus: qHTS Primary assay for Inhibitors of Plasmodium falciparum Dd2 growth in vitro. Further: nearly all actives have a fitted effect of over 65% in size.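 On activity, negative = inhibition: plate controls were DMSO vehicle for no effect and reference drug for full effect.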 To be noted: P. falciparum Dd2 growth, SYBR Green, 72 h; series mostly up to 28.9 µM; activity, negative = inhibition: at the top concentration. In outline:
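Infected erythrocytes (Dd2, 0.3% parasitemia, 2.5% hematocrit final) are added to compound in RPMI-1640/Albumax II medium, grown 72 h at 37C in low oxygen, then lysed with saponin/Triton-X containing SYBR Green and read by fluorescence.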
A general note: qHTS replaces the single test concentration by a dilution series.
For the molecule `COc1ccc(-c2nn3c(-c4ccc(OC)cc4)nnc3c3ccccc23)cc1`, the “activity, negative = inhibition” value was 31.5%.
Same read-out and setting: next, `C[C@]1(CO)C2CC[C@@H](O)[C@@H](CC(=O)N3CC[C@@H](O)C3)[C@]2(C)CC[C@H]1OC(=O)Nc1ccc(Oc2ccccc2)cc1` (some centres undefined): -6.06%.
Take `O=C(NC1CCCC1)N1CCC(Oc2ccc(-c3noc(C4CC4)n3)cc2)C1` (centres undefined): the “activity, negative = inhibition” value was 5.78% [at 5.79 µM].
In the case of `O=C(NCc1ccc(Cl)nc1)c1cnn2c1CN([S+](=O)([O-])c1cccc(C(F)(F)F)c1)CC2`, the “activity, negative = inhibition” value was 70.5%.
Regarding `COc1ccc(CN2CCC3(CC2)Cc2ccccc2CNC3=O)cn1`, the “activity, negative = inhibition” value is 2.24%.
Take `C#CCOc1ccc(C2CC(=O)Nc3c2c(C)nn3-c2nc(C)cc(C)n2)cc1` (centres undefined): the “activity, negative = inhibition” value was -28.9%.
As to `O=C1NC(=NC2CCCC2)C2(CCCN(Cc3ccsc3)C2)N1c1cc(F)cc(F)c1` (centres undefined), the Potency is 5.01 µM (active).
Turning to `O=C(NCCc1ccc(Cl)cc1)c1ccc2nc(CCc3ccccc3)oc2c1`, the “activity, negative = inhibition” value is 47.5%.
With `Cc1ccc(N2Cc3c(NCCCOC(C)C)ncnc3N(C)CC2=O)cc1`, the result was inactive.
On to `COc1cccc(CN2CCN(Cc3ncccc3C)CC2)c1O`, for which the “activity, negative = inhibition” value is -14%.
For `Cc1ccc(NC(=O)CN2c3ccccc3S(=O)(=O)c3ccccc32)cc1F`, the “activity, negative = inhibition” value is -2.41%.
The same measure, in the same setting: next, `NS(=O)(=O)c1ccc2nc(NC(=O)COc3ccccc3)sc2c1`: 7.06%; `CC(C)c1noc(-c2cn(C3CCN(C(=O)COc4ccccc4)C3)nn2)n1` (centres undefined): -11.6%.
For the molecule `COc1c(F)cccc1CN1CCOc2cc([S+](=O)([O-])N(C)C)ccc2C1`, the “outcome” value was “inactive [at 44.1 µM]”.
For `O=[S+]([O-])(c1ccccc1)N1CC2(CCCCN2Cc2cccnc2)Cc2ccccc21` (centres undefined), the Potency is 8.91 µM (active).
In the case of `CCOc1ccccc1CNC(=O)c1ccc2c(c1)nc1n2CCC(C)C1` (centres undefined), the “activity, negative = inhibition” value is -12.9%.
For the molecule `COC(=O)[C@@H]1Cc2c([nH]c3ccccc23)[C@H]2C[C@@H](NCCN3CCOCC3)C[C@@H](c3ccccc3F)N21`, the “activity, negative = inhibition” value was -10.2%.
For `COc1ccc(C(=O)N2[C@@H]3CC[C@H]2CC(NC(=O)c2ccncc2)C3)cc1OC` (some centres undefined), the “activity, negative = inhibition” value is -11.9%.
For the molecule `CSc1nc(-c2ccc(F)cc2)nc2c1Cc1c(CO)cnc(C)c1O2`, the “activity, negative = inhibition” value is 7.08%.
Still for that read-out and setting: next, `CC(=O)c1cc(CN2CCn3nc(C(O)c4ccnn4C)cc3C2)cs1` (centres undefined): 14.7%; `Cc1ccc(S(=O)(=O)NCc2nc3nc(C)cc(C)n3n2)cc1`: -23.8%.
Take `CNC(=O)[C@@H]1CN(Cc2cccc(OC)c2)C[C@H]1CO`: the “activity, negative = inhibition” value was -8.46%.
Turning to `COCCNc1ncccc1-c1noc([C@@H]2CCCN2Cc2ccc3c(c2)OCO3)n1`, the “activity, negative = inhibition” value was -24% [at 44.1 µM].
On to `Cc1noc([C@@H]2CN(Cc3ccc(C)o3)C[C@H]2CO)n1`, for which the “activity, negative = inhibition” value was -25.5%.
On the same count and under the same terms, next, `CCS(=O)(=O)N1CCCN(C(=O)C2CC2)C(c2ccccc2)CC(=O)NCC1` (centres undefined): 2.09%; `CCc1ccc(Nc2nn3c(=O)c4cc5c(cc4nc3s2)OCO5)cc1`: 10.9%.
Take `CCOc1ccc(-c2n[nH]c3c2C(c2ccccc2OC)N(c2ccc(Br)cc2)C3=O)cc1` (centres undefined): the Potency was 10 µM (active).
For `N#Cc1ccc(CN2CCC3(Cc4ccccc4NC3=O)C2)cc1` (centres undefined), the “activity, negative = inhibition” value was -4.96% [at 44.1 µM].
For the molecule `COc1ccc(-c2nc(S(=O)(=O)c3ccccc3)c(N3CCCCC3)o2)cc1`, the “activity, negative = inhibition” value was 10%.
Consider `O=C(NCc1ccc(F)cc1)c1nc(-c2ccccc2)c2ccccn12`, for which the Potency is 11.2 µM (active).
Regarding `Cc1nc2c(c(C)nn2-c2ccccc2)c(C)c1CCC(=O)NCCc1ccc(Cl)cc1`, the call was inactive.
In the case of `CCOc1ccc(C(=O)Nc2ccc3nc4c(c(Nc5ccccc5OC)c3c2)CCCC4)cc1`, the Potency is 11.2 µM (active).
With `COc1cccc(C(=O)N2CCC(N3CCCCCC3=O)CC2)c1`, the “activity, negative = inhibition” value is 2.85% [at 44.1 µM].
For `Oc1ccccc1CN1CCC(O)(c2csc(CN3CCN(c4ccccn4)CC3)n2)CC1`, the Potency is 7.94 µM (active).
For the molecule `COc1ccc(CNC(=O)c2ccc3c(c2)N(C)C2CCCCN2C3=O)c(OC)c1` (centres undefined), the outcome was inactive.
For `O=C(Cn1ccn2nc(-c3ccc(F)cc3)c(CO)c2c1=O)NCCC1=CCCCC1`, the “activity, negative = inhibition” value is 5.48%.
On the same count and under the same terms, next, `COC(=O)C1=CN(CC(=O)Nc2ccc(F)cc2F)S(=O)(=O)N=C1C`: 38.3%.
As to `O=C1Cc2c(-c3ccc(CO)cc3)n[nH]c2CN1CC1CCOCC1`, the “activity, negative = inhibition” value is 6.98% [at 44.1 µM].
For the molecule `COc1ccc(-c2ccc3c(c2)C(=O)N2CCN(C(=O)CC4(CC(=O)O)CCCC4)C[C@H]2C(=O)N3)cc1`, the molecule was called inactive.
`COc1ccc(NC(=O)c2ccc3nc(C(C)C)oc3c2)cc1OC`: the “activity, negative = inhibition” value was 14.6%.
On to `CCc1nc2c(c(-c3ccc(Cl)cc3)n1)CN(CCC(C)C)CC2`, for which the Potency is 7.94 µM (active).
As to `O=C(C1CCCO1)N1CCC2(CC1)NCCc1c2[nH]c2ccccc12` (centres undefined), the outcome was inactive.
Turning to `COc1ccc(CN2CC[C@@H]3CN(S(C)(=O)=O)[C@@H]3C2)c(OC)c1`, the molecule was called inactive.
Consider `O=C1OC[C@@H]2CCN(Cc3ccccc3)Cc3ccccc3N12`, for which the “outcome” value is “inactive [at 44.1 µM]”.
On to `CN(C)C(=O)c1nc(-c2cccnc2)c2ccccn12`, for which the “activity, negative = inhibition” value is 1.95% [at 44.1 µM].
`CC(C)c1ccc(C2CC(=O)N3CN(C4CCCCC4)CSC3=C2C#N)cc1` (centres undefined): the Potency was 11.2 µM (active).
`COC(=O)C1=C(C)N=C2SC=C(CC(=O)NCc3ccccc3F)N2C1c1ccccc1Cl` (centres undefined): the Potency was 11.2 µM (active).
As to `Cc1cc(C)cc(C(=O)Nc2ccc3c(N4CCCC4)ncnc3c2)c1`, the Potency is 0.708 µM (active).
For `COc1ccc(-c2cc(-c3cccc4[nH]ncc34)cn3cncc23)cn1`, the Potency was 3.98 µM (active).
